Test system: Vero E6 infected with SARS-CoV-2
Assay: inhibition of SARS-CoV-2 cytopathic effect; higher = more antiviral protection, active = above 15
Conditions: 48 h

Measured: inhibition of SARS-CoV-2 cytopathic effect

O=c1[nH]c(=O)n([C@H]2C[C@H](O)[C@@H](CO)O2)cc1Br [broxuridine]
inactive: 1 nM 1.7% | 8.33 nM 1.06% | 100 nM 1.08% | 833.33 nM 3.59% | 10000 nM 0.04%

O=[N+]([O-])c1cncn1CCN1CCOCC1 [nimorazole]
inactive: 1 nM -1.41% | 8.33 nM -0.32% | 100 nM 0.99% | 833.33 nM 0.22% | 10000 nM -0.02%

Oc1ccc(O)cc1 [hydroquinone]
inactive: 1 nM -0.8% | 8.33 nM 2.88% | 100 nM 1.25% | 833.33 nM 1.2% | 10000 nM 1.62%

N#Cc1cccc(C(=O)Nc2cc(-c3ccccc3)nn2-c2ccccc2)c1
inactive: 1 nM 1.77% | 8.33 nM 4.71% | 100 nM 3.47% | 833.33 nM 3.43% | 10000 nM 1.98%

COc1ccc(S(=O)(=O)N(C(C)=O)c2ccccc2/C=C/c2cc[n+]([O-])cc2)cc1
inactive: 1 nM 2.08% | 8.33 nM 0.26% | 100 nM -2.17% | 833.33 nM -2.71% | 10000 nM -2.49%

CC(C)S(=O)(=O)NC[C@H](C)c1ccc(-c2ccc(CCNS(C)(=O)=O)cc2)cc1 [mibampator]
inactive: 1 nM -0.11% | 8.33 nM -1.29% | 100 nM -1.07% | 833.33 nM 1.62% | 10000 nM 4.07%

C[C@H]1CC[C@H](n2c3cnccc3c3cnc(Nc4ccc5c(n4)CCN(C(=O)CO)C5)nc32)CC1
inactive: 1 nM -2.38% | 8.33 nM -0.1% | 100 nM -1.1% | 833.33 nM -0.44% | 10000 nM -5.03%

Cn1c(-c2ccccc2)nnc1S(C)(=O)=O
inactive: 1 nM 2.45% | 8.33 nM -0.41% | 100 nM 0.33% | 833.33 nM -0.57% | 10000 nM 2.92%

C[C@H]1NC(=O)NC1=O [5-methylhydantoin-(D)]
inactive: 1 nM -0.22% | 8.33 nM -0.75% | 100 nM -0.63% | 833.33 nM -6.83% | 10000 nM 0.71%

C[C@@H](Oc1ccc2[nH]nc(/C=C/c3cnn(CCO)c3)c2c1)c1c(Cl)cncc1Cl
inactive: 1 nM -0.14% | 8.33 nM -0.97% | 100 nM -1.04% | 833.33 nM -13.8% | 10000 nM -14.7%

O=c1c(O[C@@H]2O[C@H](CO)[C@H](O)[C@H](O)[C@H]2O)c(-c2ccc(O)c(O)c2)oc2cc(O)cc(O)c12 [hyperin]
inactive: 1 nM 0.95% | 8.33 nM 2.27% | 100 nM -0.59% | 833.33 nM -1.62% | 10000 nM 0.59%

c1cnc2c([O][Ga]([O]c3cccc4cccnc34)[O]c3cccc4cccnc34)cccc2c1 [gallium-triquinolin-8-olate]
inactive: 1 nM -0.23% | 8.33 nM 1.56% | 100 nM -0.49% | 833.33 nM 4.98% | 10000 nM 3.63%

CC(=O)O[C@]1(C(C)=O)CC[C@H]2[C@@H]3CCC4=CC(=O)CC[C@]4(C)[C@H]3CC[C@@]21C [hydroxyprogesterone-acetate]
inactive: 1 nM -3.23% | 8.33 nM 0.18% | 100 nM -2.75% | 833.33 nM 0.45% | 10000 nM 10.9%

CN[C@@H]1[C@@H](O[C@H]2O[C@H](CO)[C@@H](N)[C@H](O)[C@H]2O)O[C@H]2C[C@@H](N)[C@@H](O[C@H]3[C@H](O)[C@@H](O)[C@H](N)C[C@@H]3N)O[C@@H]2[C@@H]1O [apramycin]
inactive: 1 nM -4.27% | 8.33 nM -2.53% | 100 nM -2.38% | 833.33 nM 0.37% | 10000 nM 0.71%

COCCOc1ccc(N2CCN(CCn3ncc4c3nc(N)n3nc(-c5ccco5)nc43)CC2)cc1 [preladenant]
inactive: 1 nM 1.43% | 8.33 nM 0.62% | 100 nM 3.21% | 833.33 nM 0.67% | 10000 nM 2.45%

COc1cc2c(NC3CCN(C)CC3)nc(N3CCCN(C)CC3)nc2cc1OCCCN(C)C
inactive: 1 nM 2.93% | 8.33 nM 3.22% | 100 nM 3.09% | 833.33 nM 3.57% | 10000 nM 4.51%

CCC(=O)N1CCOc2c(cc(-c3ccc(OC)c(OC)c3)cc2OC[C@H]2CCCN(C)C2)C1
inactive: 1 nM 1.79% | 8.33 nM 8.72% | 100 nM 0.95% | 833.33 nM 1.75% | 10000 nM 0.51%

Reference: the supplement of paper PMC13380429
